In the supplement of paper PMC6555819:

Columns and labels:
Assay in all cases: PBM binding z-score (relative to random genomic background probes); higher = stronger binding; sequences stand for … in GC…GCGATTGACAGCGTAGAATGAAGG
[1] = test system: FXR:RXRa (NR concentration 270 nM, RXRa partner concentration 90 nM)
Procedure, shortened: (§1)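 Binding z-scores were set against random background probes. The data came from custom Agilent 4×180K protein-binding microarrays carrying double-stranded probes with 34-nt variable regions, incubated 1 h with ligand-free nuclear receptor dimers. Partner-specific antibodies detected binding, and scanned fluorescence was regression-normalized.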

[2] = test system: LXRa:RXRa (NR concentration 270 nM, RXRa partner concentration 90 nM)
Procedure, shortened: as §1

[3] = test system: LXRa homodimer (NR concentration 270 nM)
Procedure, shortened: as §1

[4] = test system: LXRb:RXRa (NR concentration 270 nM, RXRa partner concentration 90 nM)
Procedure, shortened: as §1

[5] = test system: LXRb homodimer (NR concentration 270 nM)
Procedure, shortened: as §1

[6] = test system: PPARa:RXRa (NR concentration 270 nM, RXRa partner concentration 90 nM)
Procedure, shortened: as §1

[7] = test system: PPARg:RXRa (NR concentration 180 nM, RXRa partner concentration 90 nM)
Procedure, shortened: as §1

[8] = test system: PPARg:RXRa 270nM:90nM, anti-RXR (NR concentration 270 nM, RXRa partner concentration 90 nM)
Procedure, shortened: as §1

[9] = test system: PPARg:RXRa 30nM:10nM, anti-RXR (NR concentration 30 nM, RXRa partner concentration 10 nM)
Procedure, shortened: as §1

[10] = test system: PPARg:RXRa 90nM:30nM, anti-RXR (NR concentration 90 nM, RXRa partner concentration 30 nM)
Procedure, shortened: as §1

[11] = test system: PPARg:RXRa DBDmut IVT, anti-RXR (DBD mutation: RXRa K156A/R161A, NR concentration 270 nM, RXRa partner concentration 90 nM)
Procedure, shortened: as §1

[12] = test system: PPARg:RXRa IVT, anti-PPARg (NR concentration 270 nM, RXRa partner concentration 90 nM)
Procedure, shortened: as §1

[13] = test system: PPARg DBDmut:RXRa IVT, anti-PPARg (DBD mutation: PPARg1 K132A/R137A, NR concentration 270 nM, RXRa partner concentration 90 nM)
Procedure, shortened: as §1

[14] = test system: PPARg DBDmut IVT, anti-PPARg (DBD mutation: PPARg1 K132A/R137A, NR concentration 270 nM)
Procedure, shortened: as §1

[15] = test system: PPARg homodimer (NR concentration 180 nM)
Procedure, shortened: as §1

[16] = test system: PXR:RXRa (NR concentration 270 nM, RXRa partner concentration 90 nM)
Procedure, shortened: as §1

[17] = test system: PXR homodimer (NR concentration 270 nM)
Procedure, shortened: as §1

[18] = test system: RARa:RXR (NR concentration 270 nM, RXRa partner concentration 90 nM)
Procedure, shortened: as §1

[19] = test system: RARa homodimer (NR concentration 270 nM)
Procedure, shortened: as §1

[20] = test system: RARb:RXRa (NR concentration 270 nM, RXRa partner concentration 90 nM)
Procedure, shortened: as §1

Row | Sequence | PBM binding z-score [1] | PBM binding z-score [2] | PBM binding z-score [3] | PBM binding z-score [4] | PBM binding z-score [5] | PBM binding z-score [6] | PBM binding z-score [7] | PBM binding z-score [8] | PBM binding z-score [9] | PBM binding z-score [10] | PBM binding z-score [11] | PBM binding z-score [12] | PBM binding z-score [13] | PBM binding z-score [14] | PBM binding z-score [15] | PBM binding z-score [16] | PBM binding z-score [17] | PBM binding z-score [18] | PBM binding z-score [19] | PBM binding z-score [20]
1 | GCGTGTAGATCAAGGTTAAGAAAGACTAAGCTAA | 0.359 | 0.939 | -0.369 | 0.539 | -0.757 | 1.28 | 0.0821 | 0.373 | -0.0969 | 0.289 | -0.0954 | 0.359 | -0.293 | -0.542 | 0.178 | 0.409 | 0.176 | 1.16 | -0.389 | 0.791
2 | AGACCGAGGGCAATGAGTTGATAGCACGGGTGGC | -0.192 | -0.0854 | -0.495 | -0.427 | -0.95 | 0.375 | 0.499 | -0.467 | -0.824 | -0.435 | 0.184 | 0.251 | -0.826 | -1.67 | -1.05 | 1.23 | 5.21 | -0.109 | -0.589 | 1.79
3 | CGGACTGGGGCAGAAAGGTTACCATACCATCCGG | 0.574 | 0.739 | -0.05 | 1.25 | -0.31 | 2.7 | 2.62 | 3.46 | 1.89 | 2.62 | 3.24 | 4.12 | -0.341 | -0.159 | 1.44 | 1.41 | 0.0628 | 1.82 | 0.413 | 2.12
4 | CGATCTAGGTCAAGGACAGTGAATCTCCGCACGC | 3.25 | 2.07 | 0.0913 | 1.3 | -0.135 | 4.43 | 7.27 | 5.87 | 3.68 | 5.55 | 7.91 | 8.16 | 4.56 | 2.13 | 2.28 | 0.815 | 0.057 | 2.01 | 0.269 | 3.87
5 | TCTTGTAGATCAAAGGTTGAGAAAGCCGAAGCCT | 0.89 | 0.864 | -0.12 | 0.541 | -0.308 | 3.14 | 5.99 | 6.2 | 5.78 | 6.91 | 2.32 | 2.51 | 0.407 | -0.0322 | -0.0761 | 0.618 | -0.464 | 1.05 | -0.393 | 0.592
6 | CAGCCGAGGTCAGGGCCAGTATAGGAGGAACGTT | 6.57 | 3.98 | -0.152 | 3.28 | -0.519 | 5.6 | 5.04 | 4.49 | 1.2 | 3.28 | 1.87 | 3.21 | 0.298 | -0.547 | 2.95 | 3.5 | 0.241 | 4.36 | 0.349 | 4.81
7 | ATCTATAGGTAAAGTTCAGTGAAAGATCGATAGA | 1.21 | 1.7 | 1.38 | 1.19 | 0.71 | 2.2 | 3.67 | 4.69 | 2.81 | 4.71 | 1.31 | 1.74 | 1.49 | 1.19 | 1.41 | 1.99 | 1.33 | 1.21 | 1.04 | 2.62
8 | TCTTGTAGATGAAGCAGGTTAAGAAAGCCTGAGT | 0.563 | -0.122 | -0.489 | 0.276 | -0.649 | 0.511 | -0.527 | 0.925 | 2.72 | 1.69 | 1.86 | 0.0295 | 0.394 | -0.11 | 0.107 | 0.195 | 0.164 | 0.228 | -0.232 | -0.0996
9 | CCCGAAAGGTCGTGCTCAGGTGAGTATACCAAAC | 5.73 | 4.05 | 0.438 | 3.37 | 0.415 | 4.94 | 2.94 | 3.87 | 0.899 | 2.53 | 0.981 | 1.75 | 0.719 | 0.627 | 2.37 | 3.19 | 0.159 | 4.35 | 0.613 | 4.01
10 | CAAACTAGGTCCCAGAGGTCAAAGTCCGTGCGTA | 4.91 | 5.18 | 5.61 | 5.18 | 1.42 | 4.98 | 4.51 | 4.75 | 2.13 | 4.08 | 4.19 | 4.68 | 1.03 | 0.477 | 2.64 | 5.55 | 2.66 | 5.68 | 1.33 | 3.8
11 | GGAACGAGGGCATGCGAGTTGATAGCATGGCGAT | 0.758 | 0.468 | -0.615 | -0.143 | -1.37 | 1.35 | 0.979 | 0.516 | -0.248 | 0.117 | 2.78 | 1.98 | -0.352 | -0.663 | -0.621 | 3.59 | 0.407 | 0.73 | -0.824 | 1.91
12 | CCTACTGGGCCACGAAAGGTCATCGATTCAGTGA | 3.74 | 5.24 | 4.54 | 4.28 | 0.188 | 5.09 | 5.36 | 5.2 | 2.42 | 4.73 | 5.98 | 5.97 | -0.47 | 0.605 | 4.31 | 5.62 | 0.616 | 6.08 | 0.927 | 4.17
13 | TTACCAAGGTGAAGGTCGCTGATCCCTCTGTAGA | 1.1 | 0.984 | -0.243 | 0.689 | -1.18 | 2.43 | 2.63 | 4.12 | 1.98 | 3.68 | 1.76 | 3.41 | -0.525 | -0.735 | 0.05 | 0.966 | -0.523 | 1.56 | -0.643 | 2.5
14 | TCTATTAGTTGAAGGGCAGCCGACGAGTCCGTTT | 0.906 | 0.864 | 0.0935 | 0.623 | 0.323 | 0.856 | -0.213 | 1.78 | 3.64 | 2.81 | 2.37 | 0.427 | 0.454 | 1.07 | 0.963 | 0.654 | 0.958 | 0.447 | 0.781 | 1.37
